Results taken from PubChem BioAssay AID1159580 (chemical genetic matrix, 2015).
Where “and” joins values, the source holds several entries; their conditions need not be identical. Identical values can stand only once. The whole screen tested about 5,500 compounds, of which about 2,000 (36%) were called active. Not shown: some 18% with an inconclusive outcome. No stated cut-off is given here; in the data, active means normalized growth mostly below about 0.91 (no sharp cut-off); inconclusive means no clear call, values can overlap the other calls; inactive means mostly above about 0.92. This is one part of the list.

Test: chemical genetic growth profiling, strain panel (AID 1159580);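 further: tested at 20 µM; growth read once vehicle control cultures reached saturation at 30 °C; 1 = growth at the plate median or of vehicle wells; lower values mean less growth of the strain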
Details: S. cerevisiae deletion strains, growth OD

Measured: normalized growth

OC[C@H]1O[C@@H](Oc2ccc(O)cc2)[C@H](O)[C@@H](O)[C@@H]1O
inactive: locus YAL013W, strain DEP1, hits give low values 1.02 | locus YAL021C, strain ccr4, hits give low values 0.993 | locus YAL026C, strain drs2, hits give low values 1.02 | locus YAL030W, strain snc1, hits give low values 1.01 | locus YBL061C, strain skt5, hits give low values 1.02 | locus YBR009C, strain hhf1, hits give low values 1.02 | locus YBR021W, strain FUR4, hits give low values 0.988 | locus YBR023C, strain chs3, hits give low values 1.01 | locus YBR171W, strain sec66, hits give low values 1.01 | locus YBR229C, strain ROT2, hits give low values 1.02 | locus YBR231C, strain swc5, hits give low values 1 | locus YBR279W, strain paf1, hits give low values 1.01 | locus YCL011C, strain gbp2, hits give low values 1.01 | locus YCL016C, strain dcc1, hits give low values 0.992 | locus YCL029C, strain bik1, hits give low values 1.04 | locus YCL069W, strain vba3, hits give low values 1.01 | locus YCR088W, strain abp1, hits give low values 1.02 | locus YDL005C, strain med2, hits give low values 1.01 | locus YDL035C, strain GPR1, hits give low values 1 | locus YDL040C, strain nat1, hits give low values 1 | locus YDL074C, strain BRE1, hits give low values 1.03 | locus YDL101C, strain DUN1, hits give low values 1.02 | locus YDL134C, strain PPH21, hits give low values 1.02 | locus YDL185W, strain tfp1, hits give low values 1.02 | locus YDL192W, strain arf1, hits give low values 1.03 | locus YDR001C, strain nth1, hits give low values 1 | locus YDR069C, strain doa4, hits give low values 1.01 | locus YDR101C, strain arx1, hits give low values 1.01 | locus YDR137W, strain rgp1, hits give low values 1.02 | locus YDR159W, strain sac3, hits give low values 1.05 | locus YDR162C, strain NBP2, hits give low values 1.03 | locus YDR195W, strain ref2 1 | locus YDR297W, strain sur2, hits give low values 1 | locus YDR318W, strain mcm21, hits give low values 1.02 | locus YDR334W, strain swr1, hits give low values 1 | locus YDR335W, strain msn5, hits give low values 1.02 | locus YDR388W, hits give low values 1.01 | locus YDR392W, strain spt3, hits give low values 1.02 | locus YDR502C, strain sam2, hits give low values 1.01 | locus YEL003W, strain gim4, hits give low values 1.01 | locus YEL037C, strain rad23, hits give low values 0.999 | locus YEL061C, strain CIN8 (second series), hits give low values 1.01 | locus YEL061C, strain CIN8, hits give low values 1.01 | locus YER015W, strain faa2, hits give low values 1.01 | locus YER016W, strain bim1, hits give low values 1.01 | locus YER110C, hits give low values 1.03 | locus YER111C, strain swi4, hits give low values 1.01 | locus YER155C, strain BEM2 (second series), hits give low values 1.03 | locus YER155C, strain BEM2, hits give low values 0.999 | locus YER167W, strain BCK2, hits give low values 1.01 | locus YFR010W, strain ubp6, hits give low values 1.01 | locus YGL078C, strain dbp3, hits give low values 1.03 | locus YGL086W, strain mad1, hits give low values 1.01 | locus YGL167C, strain pmr1, hits give low values 1.02 | locus YGL173C, strain kem1, hits give low values 1.02 | locus YGL227W, strain vid30, hits give low values 1.01 | locus YGL240W, strain doc1, hits give low values 1.02 | locus YGL248W, strain PDE1, hits give low values 1.01 | locus YGL253W, strain hxk2, hits give low values 1.03 | locus YGR078C, strain PAC10, hits give low values 1.03 | locus YGR135W, strain pre9, hits give low values 1.03 | locus YGR252W, strain gcn5, hits give low values 1.02 | locus YHR013C, strain ard1, hits give low values 1.02 | locus YHR027C, strain rpn1, hits give low values 1.01 | locus YHR030C, strain SLT2, hits give low values 1 and 0.962 | locus YHR079C, strain IRE1 (second series), hits give low values 1.02 | locus YHR079C, strain IRE1, hits give low values 0.973 | locus YHR094C, strain hxt1, hits give low values 1.02 | locus YHR129C, strain ARP1, hits give low values 1.01 | locus YHR142W, strain chs7, hits give low values 1.01 | locus YHR200W, strain rpn10, hits give low values 1.02 | locus YIL066C, strain RNR3, hits give low values 1.01 | locus YIL073C, strain SPO22, hits give low values 1.08 | locus YIL125W, strain kgd1, hits give low values 1.02 | locus YIR030C, strain dcg1, hits give low values 1.01 | locus YJL092W, strain hpr5, hits give low values 1.01 | locus YJL095W, strain BCK1 (second series), hits give low values 1 | locus YJL095W, strain BCK1, hits give low values 1.04 and 0.973 | locus YJL115W, strain asf1, hits give low values 1 | locus YJL129C, strain trk1, hits give low values 1.03 | locus YJL134W, strain LCB3, hits give low values 1 | locus YJL154C, strain vps35, hits give low values 1.01 | locus YJL164C, strain tpk1, hits give low values 1.01 | locus YJL166W, strain qcr8, hits give low values 1.02 | locus YJL168C, strain set2, hits give low values 1.02 | locus YJL187C, strain SWE1 (second series), hits give low values 1.03 | locus YJL187C, strain SWE1, hits give low values 1.02 | locus YJR066W, strain TOR1, hits give low values 0.959 | locus YKL009W, strain mrt4, hits give low values 1.02 | locus YKL068W, hits give low values 1.01 | locus YKL085W, strain MDH1 (second series), hits give low values 1.01 | locus YKL085W, strain MDH1, hits give low values 1.01 | locus YKL160W, strain elf1, hits give low values 1 | locus YKR001C, strain vps1, hits give low values 1.03 | locus YKR026C, strain gcn3, hits give low values 1.01 | locus YKR091W, strain srl3, hits give low values 1 | locus YLL001W, strain dnm1, hits give low values 1.01 | locus YLL026W, hits give low values 1.01 | locus YLL041C, strain sdh2, hits give low values 1.03 | locus YLR027C, strain aat2, hits give low values 1.01 | locus YLR039C, strain RIC1, hits give low values 1.06 | locus YLR058C, strain SHM2, hits give low values 1.04 | locus YLR102C, strain apc9, hits give low values 1.02 | locus YLR113W, strain HOG1, hits give low values 0.944 | locus YLR221C, strain rsa3, hits give low values 1.01 | locus YLR258W, strain gsy2, hits give low values 1.01 | locus YLR262C, strain YPT6 (second series), hits give low values 1.03 | locus YLR268W, strain sec22, hits give low values 1.03 | locus YLR320W, strain mms22, hits give low values 1.03 | locus YLR330W, strain CHS5, hits give low values 1.01 | locus YLR342W, strain FKS1, hits give low values 1.01 | locus YLR357W, strain rsc2, hits give low values 1.03 | locus YLR370C, strain arc18, hits give low values 1.01 | locus YLR371W, strain rom2, hits give low values 1.01 | locus YLR384C, strain iki3, hits give low values 1.03 | locus YLR418C, strain cdc73, hits give low values 1.06 | locus YML016C, strain PPZ1, hits give low values 1 | locus YML032C, strain rad52, hits give low values 1.03 | locus YML120C, strain ndi1, hits give low values 1.01 | locus YML124C, strain tub3, hits give low values 1.02 | locus YMR058W, strain fet3, hits give low values 1.01 | locus YMR078C, strain ctf18, hits give low values 1.04 | locus YMR125W, strain sto1, hits give low values 1.03 | locus YMR129W, hits give low values 1.01 | locus YMR205C, strain PFK2, hits give low values 1 | locus YMR223W, strain ubp8, hits give low values 1.02 | locus YMR231W, strain pep5, hits give low values 1.01 | locus YMR307W, strain GAS1, hits give low values 0.945 | locus YNL067W, strain RPL9B, hits give low values 1.02 | locus YNL071W, strain lat1, hits give low values 1.01 | locus YNL183C, strain NPR1, hits give low values 0.963 | locus YNL209W, strain ssb2, hits give low values 1.02 | locus YNL233W, strain BNI4, hits give low values 1.02 | locus YNL248C, strain rpa49, hits give low values 1.03 | locus YNL250W, strain rad50, hits give low values 1.05 | locus YNL271C, strain bni1, hits give low values 1.02 | locus YNL298W, strain CLA4, hits give low values 1.02 | locus YNL307C, strain MCK1, hits give low values 1.02 | locus YNL322C, strain KRE1 (second series), hits give low values 1 | locus YNR049C, strain mso1, hits give low values 1.02 | locus YNR052C, strain pop2, hits give low values 1.03 | locus YOL006C, strain TOP1, hits give low values 1.06 | locus YOL012C, strain htz1 0.901 | locus YOL147C, strain pex11, hits give low values 1.01 | locus YOR001W, strain rrp6, hits give low values 1.01 | locus YOR061W, strain CKA2, hits give low values 1.02 | locus YOR069W, strain VPS5, hits give low values 1.01 | locus YOR070C, strain gyp1, hits give low values 1.01 | locus YOR080W, strain dia2, hits give low values 1 | locus YOR083W, strain WHI5, hits give low values 0.992 | locus YOR106W, strain vam3, hits give low values 0.992 | locus YOR136W, strain idh2, hits give low values 1.03 | locus YOR144C, strain elg1, hits give low values 1.02 | locus YOR184W, strain ser1, hits give low values 1.05 | locus YOR231W, strain MKK1, hits give low values 0.958 | locus YOR265W, strain rbl2, hits give low values 0.991 | locus YOR270C, strain vph1, hits give low values 1.05 | locus YOR290C, strain snf2, hits give low values 0.993 | locus YOR316C, strain cot1, hits give low values 1.02 | locus YPL051W, strain arl3, hits give low values 0.989 | locus YPL055C, strain LGE1, hits give low values 1.04 | locus YPL078C, strain atp4, hits give low values 1.01 | locus YPL106C, strain sse1, hits give low values 0.995 | locus YPL240C, strain hsp82, hits give low values 1.01 | locus YPL241C, strain CIN2, hits give low values 1.01 | locus YPL256C, strain CLN2, hits give low values 0.977 | locus YPR119W, strain clb2, hits give low values 1.03 | locus YPR141C, strain kar3, hits give low values 1.02 | locus YPR163C, strain tif3, hits give low values 1.03 | locus YPR167C, strain met16, hits give low values 1.03 | strain wtn01, hits give low values 1.02
